Screening data: PubChem BioAssay, National Center for Advancing Translational Sciences (NCATS)
FUS suppressor: suppressors of FUS proteinopathy in yeast. Potency, µM (doses to about 76.6 µM), hits mostly activators. S. cerevisiae FUS-expressing, growth rescue, OD600, 24 h. 390,000 tested, 0.24% active. AID 1347120;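 note: plate controls were DMSO vehicle for no effect and reference control for full effect; nearly all actives have a fitted effect of over 55% in size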
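Steps: raffinose overnight preculture; dilution to OD 0.005 in 2% galactose minimal medium; compound addition (concentration series); 24hr at 30C, 99% humidity; absorbance read at 600 nm.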
Abeta yeast res: compounds reversing amyloid beta toxicity in yeast; yeast expressing A-beta42, growth rescue, OD600, 48 h; response scale: 0% DMSO, 100% iron-clioquinol control; Potency, µM (highest dose often 46.1 µM), usual class: activators; 410,000 tested, 0.063% active; AID 1347071; note: nearly all actives have a fitted effect of over 55% in size
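Yeast A-beta toxicity model in growth medium with pinned compounds, 48 h at 30 C; growth read as absorbance at 600 nm. Normalized to FeCl3/clioquinol equimolar mix (positive) and DMSO (negative).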
TDP43 rescue: rescues yeast growth from TDP-43 toxicity; 410,000 tested, 1.8% active; Potency, µM (top dose mostly 46.1 µM), inactives show top-dose growth rescue (activation), usual class: activators; TDP-43 expressing yeast growth rescue, BacTiter-Glo, 24 h; note: % of control where 0% means no effect; nearly all actives have a fitted effect of over 50% in size
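Yeast expressing TDP-43 (pregrown in raffinose, seeded at OD600=0.02 in galactose medium) exposed to compounds 24 hr at 30 deg C. Growth read by BacTiter-Glo luminescence; rescue of toxicity appears as increased signal.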
aSyn yeast inh: rescues yeast growth from alpha-synuclein toxicity | 370,000 tested, 0.14% active | Potency, µM (doses to about 46.1 µM), for inactives: top-dose growth rescue (activation), actives largely listed as activators | Yeast expressing alpha-synuclein, growth rescue, BacTiter-Glo, 24 h; note: % of control where 0% means no effect; nearly all actives have a fitted effect of over 65% in size
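Rescue of yeast growth: cells expressing toxic alpha-synuclein, induced in galactose at OD600 0.02, incubated with compound 24 h at 30 C. ATP luminescence quantified growth; inhibitors of toxicity appear as activators.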
* hit, by the source's call; i = inactive; ? = inconclusive; . = no result shown; [ ] = another dose, or the depositor's remark. A selection: hits, their analogues and other compounds. The true share with any hit is near 2.1%. Calls come from the whole dose curve; as a rule, active = well fitted curve in the direction sought with a large enough effect; inconclusive = small, poorly fitted or top-dose-only effect, or another doubt; inactive = no such curve, though single readings can be large; an effect the other way counts as inactive or inconclusive. Potency is the fitted concentration of half-maximal effect.

SMILES	FUS suppressor	Abeta yeast res	TDP43 rescue	aSyn yeast inh
CCOc1ccc(NC(=S)N(CCc2c(C)[nH]c3ccc(C)cc23)Cc2ccco2)cc1	25µM*	i	4%	1%
CC(=O)Oc1c(Cl)c(N2CCOCC2)c(OC(C)=O)c2ccccc12	i	i	10µM*	-1%
CCCCN(C)c1nc(-c2ccco2)c2c(c1C#N)CC(C)(C)OC2	i	i	20µM*	-38%
Cc1cc(F)ccc1NC(=S)NC1CCCC1	i	i	14%	-7%
COc1ccccc1NC(=O)OCCN1CCCC12CCC(c1ccccc1)CC2 (stereo not given)	i	.	.	.
Cc1ccc(CNC(=O)CSCc2nc(-c3cccc(C)c3)oc2C)cc1	i	i	23%	.
O=C(Nc1ccc(C(O)(C(F)(F)F)C(F)(F)F)cc1)c1ccc(F)cc1F	i	.	.	.
Cc1cccc(CSc2nnc(-c3ccco3)o2)c1	i	i	18µM*	-12%
CCC(C)(C)c1ccc(OCCCC[n+]2ccccc2)c(C(C)(C)CC)c1	i	i	14µM*	-34%
CCCCCC(=O)NNC(=S)NC(=O)c1ccc([N+](=O)[O-])cc1	i	?	-7%[9.22 µM]	22µM*
Nc1nc(N)nc(-c2ccc(Cl)c(Cl)c2)n1	i	i	22µM*	0%
CC(C)COC(=O)c1cccc2c1-c1ccccc1/C2=N\O	i	i	?	-18%
CC(C)(C)C(=O)OCc1cc(=O)n2nc(C3CCCCC3)sc2n1	i	i	18%	.
CN(Cc1ccccc1)S(=O)(=O)c1cccc(C(=O)OCc2cccc([N+](=O)[O-])c2)c1	i	.	.	.
Fc1ccc(CSc2nnc(-c3cnccn3)n2Cc2ccco2)cc1	i	i	?	4%
CCC(Sc1nc2cc3c(cc2c(=O)n1CCCCCC(=O)NCc1ccc2c(c1)OCO2)OCO3)C(=O)NCCCOC (stereo not given)	i	i	17%	.
COC(=O)c1ccc(Cn2ccc3ccc(-c4ccc5ccn(Cc6ccc(OC)cc6)c5c4)cc32)cc1	i	.	.	.
O=C(NCC1COCCO1)C1CCN(S(=O)(=O)c2ccc(Br)s2)CC1 (stereo not given)	i	.	.	.
CS(=O)c1ccccc1-c1nc(-c2ccc(Cl)cc2)no1 (stereo not given)	i	i	8%[9.22 µM]	0%
Fc1ccc(-c2cc3nc4c(c(N5CCOCC5)n3n2)CCCC4)cc1	i	i	16µM*	-39%
Cc1nn(-c2ccccc2)c2c1N(CCCC(=O)NCc1ccc(N(C)C)cc1)C(=O)CS2	i	i	16%	.
COc1ccc(OCc2nnnn2-c2ccccc2)cc1	i	i	7%	7%
COc1ccccc1NC(=O)Cn1nc(-c2ccc(C)cc2)c2c(c1=O)CCCC2	i	i	32µM*	.
CCc1ccc(-c2ccc3nnc(SCC(N)=O)n3n2)cc1	i	i	19%	1%
Cc1ccc(C2OC34CCCCCC3C(C#N)(C(=N)O4)C2(C#N)C#N)cc1 (stereo not given)	i	i	1.3µM*	-30%
SMILES	FUS suppressor	Abeta yeast res	TDP43 rescue	aSyn yeast inh
Cc1ccccc1N(C)S(=O)(=O)c1nnc(NC(=O)c2ccccc2F)s1	i	i	13µM*	3%
C#CCOCCOCCOCCNc1nc(N2CCN(C(=O)CCCCCCCCCCNC(=O)Cn3cc(C[C@@H](C)O)nn3)CC2)nc(N2CCN(C(=O)CCCCCCCCCCNC(=O)[C@H](CCCCN)n3cc(CCCC(=O)O)nn3)CC2)n1	?	i	-21%	-16%
CCOC(=O)c1cccc(NC(=O)CN(C)S(=O)(=O)c2ccc(Cl)s2)c1	i	.	.	.
Cc1cccc(N2CCN(C(=O)c3ccncc3)CC2)c1C	i	i	26%	3%
CCOc1ccc(C(=O)NCCc2sc(-c3ccc(C)cc3)nc2C)cc1	i	i	?	.
CCCn1nc(NC(=O)C2CCCO2)c2cc3ccc(C)cc3nc21 (stereo not given)	i	i	2%	-3%
O=C(CSc1n[nH]c(-c2ccccc2)n1)c1ccccc1	i	i	24%	-15%
Cc1ccc(C)c(NS(=O)(=O)c2cc(C(=O)N3CCc4ccccc4C3)ccc2Cl)c1	?	i	-30%	16µM*
COC(=O)c1ccc(/C=N/OCC(=O)NCc2ccc(F)cc2)cc1	i	i	32µM*	0%
COc1ccc(CNC(=O)CCCN2C(=O)CSc3c2c(C)nn3-c2ccccc2)cc1	i	i	22µM*	.
Cn1nc(-c2ccc(OCC(=O)Nc3ccccc3)cc2)c2ccccc2c1=O	i	i	16µM*	.
COc1ccc(Nc2nc(-c3ccc(OC)cc3)cs2)cc1	i	i	4%	-2%
CC(=O)Nc1ccc(NC(=S)NC(=O)C2CC2)cc1	i	i	-18%	-8%
Cc1ccc(NC(=O)CSc2nnc(-c3ccccc3F)n2-c2ccccc2)c(C)c1	i	.	.	.
Cc1ccc(/C=C/C(=O)O)cc1S(=O)(=O)N1CCc2ccccc21	i	i	7.9µM*	10%
Nc1nc(-c2ccc(NC(=O)c3ccco3)cc2)cs1	i	i	-31%	-13%
CCOC(=O)C1CCN(C(=O)c2cc3c(-c4ccc(OC)c(OC)c4)nn(C)c3s2)CC1	i	i	14µM*	-12%
O=C1CC(c2ccco2)c2ccc3ccccc3c2N1 (stereo not given)	i	i	13µM*	5%
COc1ccccc1OCc1ccc(C(=O)N2CCCCC2)o1	i	i	9%	1%
C/C(=N/NC(=O)c1ccoc1C)c1cccs1	i	.	.	.
CCn1c(SCC(=O)Nc2nc(-c3ccccc3)cs2)nnc1-c1ccccc1O	i	i	20µM*	14%
Clc1cccc(Cc2c(-c3cccc(Br)c3)nc3ccc(Br)cn23)c1	i	i	20µM*	-8%
Cc1ccc(CN2C(=O)C(Cc3ccccc3)Nc3ncnc(N4CCN(c5ccccc5)CC4)c32)cc1 (stereo not given)	25µM*	i	-15%	19%
O=C(NCc1cccc(Cl)c1)c1ccc2c(c1)OCCO2	i	i	10µM*	1%
Cc1cc(Nc2ccccc2)n(-c2ccc(Br)cc2)n1	i	i	?	11%
SMILES	FUS suppressor	Abeta yeast res	TDP43 rescue	aSyn yeast inh
CC(C)c1ccc(-n2cnn(-c3ncccc3[N+](=O)[O-])c2=O)cc1	i	i	11µM*	-3%
Clc1cccc2sc(N3CCOCC3)nc12	i	i	23%	6%
COc1cc(C(C(=O)NC2CCCCC2)N(C(=O)Cc2c[nH]c3ccccc23)c2ccccc2C)cc(OC)c1OC (stereo not given)	22µM*	i	14%	4%
O=C(NN=Cc1ccccc1C(F)(F)F)c1cc(-c2ccc(Cl)cc2)n[nH]1	i	.	.	.
COCc1c(C(=O)NCC2COc3ccccc3O2)oc2ccccc12 (stereo not given)	i	i	32µM*	1%
CCC1CN(C(=O)N2CCC(C(=O)NCCCc3ccccc3)CC2)c2ccccc2O1 (stereo not given)	i	i	-19%	.
COc1ccc(-c2csc(Nc3ncccc3C)n2)cc1	i	i	24%	-41%
COc1ccc(C2Nc3cccc(O)c3C(=O)N2Cc2ccccc2)cc1COc1ccc(NC(C)=O)cc1 (stereo not given)	11µM*	i	.	.
